Assay [1] addresses Rap guanine nucleotide exchange factor 3 (Homo sapiens) (UniProt O95398). Description: Confirmatory qHTS for antagonist of cAMP-regulated guanine nucleotide exchange factor 3 (EPAC1) (AID 1645880). Further: nearly all actives have a fitted effect of over 55% in size. Further: potency means the concentration at half of the fitted maximal effect. To be noted: EPAC1 Rap1B-BODIPY-GDP exchange, fluorescence; series mostly up to 115 µM. The essentials: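 Nucleotide exchange uses 100 nM EPAC1, 250 nM RAP1B-BODIPY-GDP and 50 uM GDP, with compounds in a concentration-titration series. After 5 min at room temperature, fluorescence (480 nm ex/540 nm em) is read every 5 min for 30 min. Data are normalized to control ATA and DMSO.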
A general note: qHTS replaces the single test concentration by a dilution series.

Assay [2] shares this target. Description: Confirmatory qHTS for agonist of cAMP-regulated guanine nucleotide exchange factor 3 (EPAC1) (AID 1645881).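 Further: EPAC1 catalysed release of BODIPY-GDP from Rap1B seen as fluorescence loss; 100% = effect of cAMP agonist control; nearly all actives have a fitted effect of over 75% in size.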 As to conditions: EPAC1 Rap1B BODIPY-GDP exchange fluorescence; series mostly up to 154 µM.
Assay [3] concerns the target Rap guanine nucleotide exchange factor 4 (Homo sapiens) (UniProt Q8WZA2). Description: Confirmatory qHTS for agonist of cAMP-regulated guanine nucleotide exchange factor 4 (EPAC2) (AID 1645884).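 Further: nucleotide exchange releases bodipy-GDP from Rap1 and this lowers its fluorescence; on the % scale 0 is the no-effect control and ±100 the full control effect; nearly all actives have a fitted effect of over 65% in size.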 To be noted: EPAC2 GEF activity, Rap1B-BODIPY-GDP fluorescence; series mostly up to 154 µM.
Assay [4] has the same target. Description: Confirmatory qHTS for antagonist of cAMP-regulated guanine nucleotide exchange factor 4 (EPAC2) (AID 1645885). Further: nearly all actives have a fitted effect of over 25% in size. Further: potency means the concentration at half of the fitted maximal effect. On activity change, negative = inhibition: on the % scale 0 is the no-effect control and ±100 the full control effect. As to conditions: EPAC2 Rap1B-BODIPY-GDP exchange fluorescence, biochemical; series mostly up to 12.7 µM.
Assay [5] concerns the target Rap guanine nucleotide exchange factor 3 (Homo sapiens) (UniProt O95398). The experiment in a line: Counterscreen qHTS for antagonist of cAMP-regulated guanine nucleotide exchange factor 3 (EPAC1) (AID 1645888).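 Further: fluorescence loss as bound BODIPY-GDP is released from Rap1B; % of control where 0% means no effect.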 To be noted: Rap1B-BODIPY-GDP nucleotide exchange, fluorescence; series mostly up to 154 µM. In outline: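 Rap1B–BODIPY-GDP (250 nM) with 50 uM GDP; compounds pin-transferred to 9.74 nM–152 uM final (activator) or from 7.32 nM upwards (inhibitor). Fluorescence Ex/Em 480/540 nm read at 5 and 30 min, then after adding cAMP or buffer, at room temperature.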
(The purpose of a counterscreen is to sort out artefacts and off-target activity.)

From PubChem BioAssay (NCATS) come the findings set out here.

The structures appear in SMILES notation. Results filed as inconclusive are left out. Unmarked numbers belong to inactive results. Calls of active or inactive are those of the source. The call rests on the fitted dose curve; in most records, active means well fitted curve in the direction sought with a large enough effect; inconclusive means small, poorly fitted or top-dose-only effect, or another doubt; inactive means no such curve, though single readings can be large; an effect the other way counts as inactive or inconclusive.

Rap guanine nucleotide exchange factor 3 (Homo sapiens), sequence (O95398 whole entry, looked up): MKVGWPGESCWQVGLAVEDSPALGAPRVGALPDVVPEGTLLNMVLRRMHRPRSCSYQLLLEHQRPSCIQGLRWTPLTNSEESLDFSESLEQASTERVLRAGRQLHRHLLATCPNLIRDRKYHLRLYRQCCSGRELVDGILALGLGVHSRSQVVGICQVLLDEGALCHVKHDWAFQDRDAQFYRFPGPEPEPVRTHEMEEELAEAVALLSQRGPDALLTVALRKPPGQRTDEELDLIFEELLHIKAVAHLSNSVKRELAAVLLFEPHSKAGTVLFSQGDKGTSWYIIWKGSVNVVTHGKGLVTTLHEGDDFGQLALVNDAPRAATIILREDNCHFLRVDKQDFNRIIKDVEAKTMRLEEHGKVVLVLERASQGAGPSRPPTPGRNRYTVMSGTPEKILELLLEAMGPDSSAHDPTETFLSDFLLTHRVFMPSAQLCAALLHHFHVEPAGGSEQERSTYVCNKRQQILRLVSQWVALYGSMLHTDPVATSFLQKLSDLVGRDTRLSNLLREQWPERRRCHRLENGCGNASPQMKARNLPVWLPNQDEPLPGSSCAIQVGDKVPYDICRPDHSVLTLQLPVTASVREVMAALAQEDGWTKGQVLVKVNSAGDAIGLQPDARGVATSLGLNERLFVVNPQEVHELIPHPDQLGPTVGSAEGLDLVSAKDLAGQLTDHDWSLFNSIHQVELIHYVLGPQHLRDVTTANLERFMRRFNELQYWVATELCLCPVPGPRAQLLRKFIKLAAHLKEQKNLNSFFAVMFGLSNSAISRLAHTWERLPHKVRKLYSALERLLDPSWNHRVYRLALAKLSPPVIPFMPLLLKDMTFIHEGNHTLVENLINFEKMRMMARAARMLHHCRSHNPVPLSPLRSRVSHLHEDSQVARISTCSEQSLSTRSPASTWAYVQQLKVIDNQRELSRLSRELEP
Rap guanine nucleotide exchange factor 4 (Homo sapiens), sequence (Q8WZA2 whole entry, looked up): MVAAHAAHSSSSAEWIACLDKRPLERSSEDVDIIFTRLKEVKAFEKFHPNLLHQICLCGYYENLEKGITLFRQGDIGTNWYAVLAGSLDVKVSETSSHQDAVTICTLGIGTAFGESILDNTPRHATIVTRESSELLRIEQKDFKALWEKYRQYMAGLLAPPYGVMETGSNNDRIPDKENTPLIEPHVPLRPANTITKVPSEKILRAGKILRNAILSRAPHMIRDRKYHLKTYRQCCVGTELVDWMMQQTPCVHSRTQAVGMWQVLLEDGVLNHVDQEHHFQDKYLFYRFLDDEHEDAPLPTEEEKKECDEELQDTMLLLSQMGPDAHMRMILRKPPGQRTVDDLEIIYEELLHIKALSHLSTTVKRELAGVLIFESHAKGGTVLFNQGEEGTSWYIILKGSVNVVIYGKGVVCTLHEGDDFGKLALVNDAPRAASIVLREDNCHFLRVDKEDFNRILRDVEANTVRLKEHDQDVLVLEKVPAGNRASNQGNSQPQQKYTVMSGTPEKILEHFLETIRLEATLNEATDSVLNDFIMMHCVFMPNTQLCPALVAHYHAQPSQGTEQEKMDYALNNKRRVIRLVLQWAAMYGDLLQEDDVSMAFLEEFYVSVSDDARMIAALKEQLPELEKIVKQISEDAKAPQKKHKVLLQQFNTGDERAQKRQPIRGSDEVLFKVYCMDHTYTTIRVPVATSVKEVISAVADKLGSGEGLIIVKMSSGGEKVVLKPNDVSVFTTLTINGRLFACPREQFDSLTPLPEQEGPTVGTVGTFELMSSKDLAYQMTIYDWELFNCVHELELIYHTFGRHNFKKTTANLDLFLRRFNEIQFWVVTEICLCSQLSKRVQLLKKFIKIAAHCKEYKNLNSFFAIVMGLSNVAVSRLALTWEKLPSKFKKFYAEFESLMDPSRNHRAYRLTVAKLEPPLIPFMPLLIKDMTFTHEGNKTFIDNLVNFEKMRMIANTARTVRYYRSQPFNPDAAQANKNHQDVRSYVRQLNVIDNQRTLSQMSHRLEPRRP

Regarding `COc1ccc(-c2nc3n(c(=O)c2C#N)CCS3)cc1`, the Potency entry in assay [1], in assay [2] and in assay [4] was “inactive” each time. In addition, the activation in assay [3] was 4.85% [at 17.1 µM, percent relative to cAMP agonist control]. The activity change, negative = inhibition in assay [5] was -1.96% [at 30.8 µM].
In the case of `CO/N=C/c1ccc(Sc2ccccc2)c([N+](=O)[O-])c1`, the Potency entry in assay [1], in assay [2] and in assay [4] was “inactive” throughout. Further, the activation in assay [3] was 6.03% [at 17.1 µM, percent relative to cAMP agonist control]. Besides, the activity change, negative = inhibition in assay [5] is -14.9% [at 30.8 µM].
As to `Cc1c(C(=O)NCCO)sc2nc3n(c(=O)c12)CCC3`, the Potency result in assay [1], in assay [2], in assay [3], in assay [4] and in assay [5] was “inactive” in each case.
For `CN1CCN(C2=C(Cl)C(=O)c3ccccc3C2=O)CC1`, the Potency in assay [1] is 25.1 µM (active). In addition, the Potency entry in assay [2] and in assay [4] was “inactive” throughout. The activation in assay [3] is 11% [at 17.1 µM, percent relative to cAMP agonist control]. Besides, the activity change, negative = inhibition in assay [5] was 17.9% [at 30.8 µM].
On to `COC(=O)c1ccc2nc(C3CCCCC3)c(Cc3cccc(F)c3)n2c1`, for which the Potency entry in assay [1], in assay [2], in assay [3], in assay [4] and in assay [5] was “inactive” in each case.
With `Cc1ccc(CN2C(=O)CSC2c2ccccc2F)cc1` (stereo not given), the Potency result in assay [1], in assay [2], in assay [3] and in assay [5] was “inactive” in each case. In addition, in assay [4], the Potency was 33.8 µM (active).
Turning to `Cc1ccc(-c2cn3c(n2)sc2cc(C(=O)NCCC4=CCCCC4)ccc23)c(C)c1`, the Potency entry in assay [1], in assay [2], in assay [3], in assay [4] and in assay [5] was “inactive” throughout.
As to `Cc1cccc(C(=O)Nc2ccc3c(c2)ncn3C)c1`, the Potency entry in assay [1], in assay [2], in assay [3], in assay [4] and in assay [5] was “inactive” in each case.
In the case of `COc1ccc(C=C2SC(=O)NC2=O)cc1OC`, the Potency entry in assay [1], in assay [2] and in assay [4] was “inactive” in each case. Besides, the activation in assay [3] is 12% [at 17.1 µM, percent relative to cAMP agonist control]. The activity change, negative = inhibition in assay [5] is 12.5% [at 30.8 µM].
Turning to `O=C(Nc1cccc(Cl)c1)C1CCCN(C2=NS(=O)(=O)c3ccccc32)C1` (stereo not given), the Potency entry in assay [1], in assay [2], in assay [3], in assay [4] and in assay [5] was “inactive” in each case.
`CCc1ccc(S(=O)(=O)/N=C2\C=C(NS(=O)(=O)c3ccccc3)C(=O)c3ccccc32)cc1`: the Potency in assay [1] is 19 µM (active). Moreover, the Potency result in assay [2], in assay [3], in assay [4] and in assay [5] was “inactive” throughout.
As for `Cc1cc(Nc2ccccc2)n(-c2nc3ccccc3[nH]2)n1`, the Potency entry in assay [1], in assay [2] and in assay [4] was “inactive” throughout. For the same compound, in assay [3], the activation was 5.09% [at 17.1 µM, percent relative to cAMP agonist control]. The activity change, negative = inhibition in assay [5] is -0.198% [at 30.8 µM].
Consider `CCc1ccc(Nc2n[n+](-c3ccccc3)c(-c3cc(OC)c(OC)cc3Br)s2)cc1`, for which the Potency result in assay [1], in assay [2], in assay [3], in assay [4] and in assay [5] was “inactive” each time.
As to `Cc1ccc(CNC(=O)COc2ccccc2-c2ccccc2)cc1`, the Potency result in assay [1], in assay [2] and in assay [4] was “inactive” each time. For the same compound, the activation in assay [3] was 2.73% [at 17.1 µM, percent relative to cAMP agonist control]. The activity change, negative = inhibition in assay [5] is 0.587% [at 30.8 µM].
In the case of `COc1cc(Cl)c(C)cc1NC(=O)CSc1cc(Cl)ccc1Cl`, in assay [1], the Potency is 67.5 µM (active). Also, the Potency result in assay [2], in assay [3], in assay [4] and in assay [5] was “inactive” throughout.
On to `Cn1cc(C(c2ccccc2)c2ccc(Cl)s2)c2ccccc21` (stereo not given), for which the Potency entry in assay [1], in assay [2], in assay [3], in assay [4] and in assay [5] was “inactive” throughout.
As to `Cc1nn(-c2ccccc2)c(C)c1NC(=O)COC(=O)Cc1cccc(C(F)(F)F)c1`, the Potency entry in assay [1], in assay [2], in assay [3], in assay [4] and in assay [5] was “inactive” each time.
For the compound `COc1ccc2cc(-c3cn4c(n3)sc3cc(F)ccc34)c(=O)oc2c1`, the Potency result in assay [1], in assay [2], in assay [3], in assay [4] and in assay [5] was “inactive” throughout.
